# Unmarked numbers belong to inactive results. Results filed as inconclusive are left out. A call without a number means that no potency is given here. Calls of active or inactive are those of the source. Unless noted, calls come from the whole dose curve; as a rule, active = well fitted curve in the direction sought with a large enough effect in the repeat runs; inconclusive = weak or mixed curves; inactive = no such curve, though single readings can be large; an effect the other way counts as inactive or inconclusive.
# Assays:
# [1] = qHTS assay to identify small molecule antagonists of the estrogen receptor alpha (ER-alpha) signaling pathway using the BG1 cell line in the presence of 0.1 nM 17-beta-estradiol - cell viability counter screen (AID 1259241); note: nearly all actives have a fitted effect of over 40% in size
# Procedure, shortened: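 Measures cytotoxicity alongside the ER-alpha antagonist readout: VM7Luc4E2 cells, charcoal-stripped serum, 0.1 nM 17beta-estradiol final, 22 hr compound incubation at 37C, CellTiter-Fluor fluorescence.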
# [2] = qHTS assay to identify small molecule antagonists of the androgen receptor (AR) signaling pathway using the MDA cell line in the presence of 0.5 nM R1881 - cell viability counter screen (AID 1259242); note: nearly all actives have a fitted effect of over 45% in size
# Procedure, shortened: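 Fluorescence from CellTiter-Fluor, which reports protease activity of live cells, was read 30 min after reagent addition to MDA-kb2 cells that had been incubated 16 hr with compound and 0.5 nM R1881.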
# [3] = molecular target: Estrogen receptor (Homo sapiens) (UniProt P03372); test: qHTS assay to identify small molecule antagonists of the estrogen receptor alpha (ER-alpha) signaling pathway using the BG1 cell line in the presence of 0.1 nM 17-beta-estradiol (AID 1259244); note: nearly all actives have a fitted effect of over 50% in size
# Sequence of Estrogen receptor (Homo sapiens) (P03372 whole entry, looked up): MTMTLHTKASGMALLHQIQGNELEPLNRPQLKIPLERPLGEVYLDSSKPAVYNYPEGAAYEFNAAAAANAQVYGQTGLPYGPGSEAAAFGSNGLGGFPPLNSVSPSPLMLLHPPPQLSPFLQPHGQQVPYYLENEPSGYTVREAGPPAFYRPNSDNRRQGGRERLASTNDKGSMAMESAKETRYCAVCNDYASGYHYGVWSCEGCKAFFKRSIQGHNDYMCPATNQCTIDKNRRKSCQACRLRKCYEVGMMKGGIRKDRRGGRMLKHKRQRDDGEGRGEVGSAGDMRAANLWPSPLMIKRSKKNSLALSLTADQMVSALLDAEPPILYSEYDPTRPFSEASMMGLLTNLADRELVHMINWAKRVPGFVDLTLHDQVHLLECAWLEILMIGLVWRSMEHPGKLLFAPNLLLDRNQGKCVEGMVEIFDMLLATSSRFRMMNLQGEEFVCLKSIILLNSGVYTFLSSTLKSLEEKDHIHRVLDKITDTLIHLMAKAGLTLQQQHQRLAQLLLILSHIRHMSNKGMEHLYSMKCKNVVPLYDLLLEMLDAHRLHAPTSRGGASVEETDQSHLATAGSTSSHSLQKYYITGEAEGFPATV
# Procedure, shortened: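 Quantitative high-throughput screen in VM7Luc4E2 cells: compound plus 0.1 nM E2 (final), 22 h, 37C, 5% CO2; ONE-Glo added, 30 min room temperature, luminescence measured.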
# [4] = qHTS assay to identify small molecule HDAC inhibitors (AID 1259364); note: top concentration of the series differs between compounds; nearly all actives have a fitted effect of over 45% in size
# Procedure, shortened: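 Endogenous HDAC class I/II activity was measured in wild-type HCT-116 cells by HDAC-Glo luminescence after 2 h compound treatment.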
# [5] = qHTS assay to identify small molecule HDAC inhibitors - cell viability counter screen (AID 1259365); note: series mostly up to about 92 µM; nearly all actives have a fitted effect of over 50% in size
# Procedure, shortened: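 Following a 2hr exposure of overnight-plated wild-type HCT-116 cells to DMSO-delivered compounds, CellTiter-Glo was added and luminescence recorded after 30min at room temperature.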
# [6] = qHTS assay to identify small molecule agonists of the sonic hedgehog signaling (Shh) pathway - cell viability counter screen (AID 1259366); note: nearly all actives have a fitted effect of over 50% in size
# Procedure, shortened: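 After a 4hr attachment at 37C, NIH/3T3 cells bearing an integrated Gli1-driven luciferase reporter were dosed with compounds. Treatment lasted 24hr, with the final hour including CellTiter-Fluor for a fluorescence viability measurement.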
# [7] = qHTS assay to identify small molecule antagonists of the sonic hedgehog signaling (Shh) pathway - cell viability counter screen (AID 1259367); note: nearly all actives have a fitted effect of over 55% in size
# Procedure, shortened: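 NIH/3T3-derived Gli1-Luc reporter cells (2,000 per well) rested 4 hr at 37 C, then received DMSO compounds plus conditioned medium. After 23 hr of treatment, CellTiter-Fluor was added for 1 hr at 37C and fluorescence read.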
# [8] = qHTS assay to identify small molecule antagonists of the sonic hedgehog signaling (Shh) pathway (AID 1259369; calls by dose curve; note: nearly all actives have a fitted effect of over 45% in size)
# Procedure, shortened: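 Screening used 3T3Gli1-Luc cells at 2,000 per well, compounds delivered in DMSO, and conditioned medium as agonist stimulus; plates incubated 24hr at 37 C and 5% CO2 before a 30min luciferase step.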
# [9] = molecular target: Estrogen receptor beta (Homo sapiens) (UniProt Q92731); test: qHTS assay to identify small molecule agonists of the estrogen receptor beta (ER-beta) signaling pathway (AID 1259377; active = well fitted activation curve with a large enough effect in the signal ratio in the repeat runs, not every such curve was filed as active; the % refers to the signal ratio)
# Sequence of Estrogen receptor beta (Homo sapiens) (Q92731 whole entry, looked up): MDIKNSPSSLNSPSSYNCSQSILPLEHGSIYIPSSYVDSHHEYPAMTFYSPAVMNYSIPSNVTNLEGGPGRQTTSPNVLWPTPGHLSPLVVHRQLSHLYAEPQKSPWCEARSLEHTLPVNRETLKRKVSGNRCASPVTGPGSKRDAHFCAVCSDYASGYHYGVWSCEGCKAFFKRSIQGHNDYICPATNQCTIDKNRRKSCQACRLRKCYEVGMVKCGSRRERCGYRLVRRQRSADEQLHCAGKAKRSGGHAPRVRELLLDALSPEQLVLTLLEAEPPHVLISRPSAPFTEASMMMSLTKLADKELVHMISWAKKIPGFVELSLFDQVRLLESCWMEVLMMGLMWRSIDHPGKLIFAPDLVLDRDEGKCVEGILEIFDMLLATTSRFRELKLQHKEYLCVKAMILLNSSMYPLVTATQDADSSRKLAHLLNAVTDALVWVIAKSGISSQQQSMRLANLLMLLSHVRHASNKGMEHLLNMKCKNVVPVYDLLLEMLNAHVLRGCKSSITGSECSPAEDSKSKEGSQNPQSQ
# Procedure, shortened: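 In HEK293T cells bearing a UAS-beta-lactamase reporter under ER-beta control, DMSO-delivered compounds were incubated for 16 hr at 37C. Activity was detected as fluorescence 2 hours after LiveBLAzer B/G FRET substrate addition.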
# [10] = molecular target: Estrogen receptor beta (Homo sapiens) (UniProt Q92731); test: qHTS assay to identify small molecule antagonists of the estrogen receptor beta (ER-beta) signaling pathway (AID 1259378; active = well fitted inhibition curve with a large enough effect in the signal ratio in the repeat runs, not every such curve was filed as active; the % refers to the signal ratio)
# Procedure, shortened: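 ER-beta-UAS-bla HEK293T (GripTite) cells in 2% charcoal-stripped FBS medium were preincubated 6 hr at 37C, dosed with compound, then stimulated with 1 nM E2 (final) for 16 hr; beta-lactamase reporter read by B/G FRET fluorescence after 2 hr substrate loading.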
# [11] = qHTS assay to identify small molecule agonists of the androgen receptor (AR) signaling pathway in the presence of an antagonist - cell viability counter screen (AID 1259379);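 note: MDA-kb2 human breast cancer cells carrying an MMTV luciferase reporter; series mostly up to about 92 µM; nearly all actives have a fitted effect of over 25% in size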
# Procedure, shortened: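 In MDA-kb2 cells (human breast carcinoma, MMTV-luciferase), compounds at 15 concentrations plus 3.0uM nilutamide; 16 hr, 37C, 0% CO2; CellTiter-Fluor fluorescence read for viability.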
# [12] = qHTS assay to identify small molecule antagonists of the estrogen receptor beta (ER-beta) signaling pathway - cell viability counter screen (AID 1259382); note: series mostly up to about 92 µM; nearly all actives have a fitted effect of over 55% in size
# Procedure, shortened: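 Tox21 10K library tested in qHTS format on ER-beta-bla HEK293T cells stimulated with 1nM E2; 16 hr treatment at 37C. Same-well CellTiter-Glo luminescence served as the cell viability measure.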
# [13] = molecular target: Estrogen receptor (Homo sapiens) (UniProt P03372); test: qHTS assay to identify small molecule agonists of the estrogen receptor alpha (ER-alpha) signaling pathway in the presence of an antagonist (AID 1259383; calls by dose curve; note: nearly all actives have a fitted effect of over 15% in size; note: potency is the fitted concentration of half-maximal effect; for activation: top concentration of the series differs between compounds)
# Procedure, shortened: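 In VM7Luc4E2 cells, 4,000 per well, compounds at 15 concentrations were co-incubated 22hr at 37C with 10.0nM final ICI-182,780. Luminescence from the stably transfected 4×ERE-luciferase reporter was recorded 30min after ONE-Glo addition.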
# [14] = qHTS assay to identify small molecule agonists or antagonists of the thyroid stimulating hormone receptor (TSHR) signaling pathway - wild type cell line counter screen (AID 1259384; calls by dose curve)
# Procedure, shortened: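 Wild-type HEK293 cells were plated 18 h at 37 C/5% CO2, pin-dosed with compound plus Ro20-1724 medium, held 30 min at room temperature, then given cAMP-d2 and anti-cAMP-cryptate; fluorescence was read after 1 h. Fifteen concentrations, triplicate.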
# [15] = molecular target: Thyrotropin receptor (Homo sapiens) (UniProt P16473); test: qHTS assay to identify small molecule antagonists of the thyroid stimulating hormone receptor (TSHR) signaling pathway (AID 1259385; calls by dose curve; note: nearly all actives have a fitted effect of over 20% in size)
# Sequence of Thyrotropin receptor (Homo sapiens) (P16473 whole entry, looked up): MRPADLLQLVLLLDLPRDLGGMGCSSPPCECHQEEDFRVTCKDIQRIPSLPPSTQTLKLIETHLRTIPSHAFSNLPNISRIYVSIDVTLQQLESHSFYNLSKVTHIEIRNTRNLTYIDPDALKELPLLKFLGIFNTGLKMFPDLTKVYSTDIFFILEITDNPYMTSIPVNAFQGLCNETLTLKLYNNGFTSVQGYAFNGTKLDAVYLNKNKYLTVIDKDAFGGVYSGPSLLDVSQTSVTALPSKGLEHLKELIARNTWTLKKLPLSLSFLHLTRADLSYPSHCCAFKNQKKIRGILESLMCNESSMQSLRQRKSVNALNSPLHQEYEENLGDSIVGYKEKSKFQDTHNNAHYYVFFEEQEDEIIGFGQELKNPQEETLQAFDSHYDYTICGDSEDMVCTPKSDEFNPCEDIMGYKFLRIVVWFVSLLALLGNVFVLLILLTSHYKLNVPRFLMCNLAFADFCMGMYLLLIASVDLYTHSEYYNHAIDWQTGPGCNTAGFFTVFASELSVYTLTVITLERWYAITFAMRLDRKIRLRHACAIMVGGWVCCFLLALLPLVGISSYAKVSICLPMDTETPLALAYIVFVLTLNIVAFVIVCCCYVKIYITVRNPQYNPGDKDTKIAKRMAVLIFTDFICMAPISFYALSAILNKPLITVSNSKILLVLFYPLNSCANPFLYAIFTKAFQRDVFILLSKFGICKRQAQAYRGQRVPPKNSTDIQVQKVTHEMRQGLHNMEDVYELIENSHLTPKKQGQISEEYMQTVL
# Procedure, shortened: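 TSHR-HEK293 cells were plated and held 18 h at 37C/5% CO2, then given compound plus Ro20-1724 and stimulated with TSH at 1.5 ng/mL final. After 30 min at room temperature, cAMP was detected with cAMP-d2/anti-cAMP-cryptate (1 h) by fluorescence.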
# [16] = qHTS assay to identify small molecule agonists of the sonic hedgehog signaling (Shh) pathway (AID 1259368; calls by dose curve;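 note: NIH/3T3-derived 3T3Gli1-Luc cells carrying a stable Gli1-driven firefly luciferase reporter; series mostly up to about 92 µM; nearly all actives have a fitted effect of over 15% in size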)
# Procedure, shortened: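 Luminescent signal was taken as a measure of Gli1-controlled luciferase expression in stably transfected NIH/3T3-derived cells that had been treated for 24 hr with compounds delivered in DMSO.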
# [17] = qHTS assay to identify small molecule agonists of the estrogen receptor beta (ER-beta) signaling pathway - cell viability counter screen (AID 1259380); note: nearly all actives have a fitted effect of over 30% in size; note: potency is the fitted concentration of half-maximal effect
# Procedure, shortened: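 Viability of ER-beta-UAS-bla HEK293T cells was determined by CellTiter-Glo luminescence following 16 hr treatment with test compounds at 37C.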
# [18] = qHTS assay to identify small molecule phospholipidosis (PLD) inducers (AID 1259344; active = well fitted curve in the direction sought with a large enough effect; an effect the other way counts as inactive or inconclusive)
# Procedure, shortened: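 HepG2 cells on collagen I, attached 4 h at 37 C, were co-treated with compound and LipidTOX Red dye for 24 h at 37 C, then fixed with paraformaldehyde plus Hoechst 33342 and imaged by high-content microscopy for phospholipid accumulation.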
# [19] = molecular target: Androgen receptor (Homo sapiens) (UniProt P10275); test: qHTS assay to identify small molecule agonists of the androgen receptor (AR) signaling pathway in the presence of an antagonist (AID 1259381; calls by dose curve; note: nearly all actives have a fitted effect of over 15% in size)
# Sequence of Androgen receptor (Homo sapiens) (P10275 whole entry, looked up): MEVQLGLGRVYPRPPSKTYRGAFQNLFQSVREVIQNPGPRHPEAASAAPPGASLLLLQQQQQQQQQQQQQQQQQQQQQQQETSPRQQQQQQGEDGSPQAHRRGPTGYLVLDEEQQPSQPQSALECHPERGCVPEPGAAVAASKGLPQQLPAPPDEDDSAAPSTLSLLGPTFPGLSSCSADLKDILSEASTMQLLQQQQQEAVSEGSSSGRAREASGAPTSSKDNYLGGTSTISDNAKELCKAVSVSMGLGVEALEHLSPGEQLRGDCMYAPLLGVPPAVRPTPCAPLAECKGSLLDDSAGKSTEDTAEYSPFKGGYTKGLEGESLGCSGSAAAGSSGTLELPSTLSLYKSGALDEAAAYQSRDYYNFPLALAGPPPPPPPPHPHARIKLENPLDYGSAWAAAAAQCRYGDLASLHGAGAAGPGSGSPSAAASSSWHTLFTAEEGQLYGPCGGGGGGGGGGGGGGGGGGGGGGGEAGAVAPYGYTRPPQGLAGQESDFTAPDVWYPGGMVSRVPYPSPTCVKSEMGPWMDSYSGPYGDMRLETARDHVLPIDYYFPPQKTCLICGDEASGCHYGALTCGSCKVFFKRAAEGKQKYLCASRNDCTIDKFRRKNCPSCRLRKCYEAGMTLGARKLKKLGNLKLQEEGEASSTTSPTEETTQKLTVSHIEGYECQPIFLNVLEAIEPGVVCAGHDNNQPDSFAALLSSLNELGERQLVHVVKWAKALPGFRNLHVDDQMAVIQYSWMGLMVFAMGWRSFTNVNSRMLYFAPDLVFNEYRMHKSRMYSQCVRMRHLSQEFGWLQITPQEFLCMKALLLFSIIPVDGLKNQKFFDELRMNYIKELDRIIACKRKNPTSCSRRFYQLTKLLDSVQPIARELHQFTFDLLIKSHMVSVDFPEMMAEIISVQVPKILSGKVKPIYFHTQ
# Procedure, shortened: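 Here, 15-concentration compound series were pin-transferred onto MDA-kb2 MMTV-luciferase cells already dosed with nilutamide (3.0uM final). After 16hr at 37C, ONE-Glo was added and luminescence read 30min later at room temperature.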
Compound,outcome [1],outcome [2],Potency [3],Potency [4],outcome [5],Potency [6],Potency [7],Potency [8],outcome [9],Potency [10],Potency [11],Potency [12],Potency [13],Potency [14],Potency [15],outcome [16],Potency [17],outcome [18],Potency [19]
N#CCNCC#N,inactive,inactive,inactive,inactive,inactive,inactive,inactive,inactive,inactive,inactive,inactive,inactive,inactive,inactive,inactive,–,–,–,–
Oc1c(Cl)cccc1Cl,inactive,inactive,inactive,inactive,inactive,inactive,inactive,inactive,–,inactive,inactive,inactive,inactive,inactive,inactive,inactive,–,–,–
[Cl][Sn]([Cl])([Cl])[Cl],inactive,inactive,inactive,inactive,inactive,inactive,inactive,inactive,–,–,inactive,inactive,inactive,–,–,inactive,inactive,–,–
N#Cc1c(Cl)cccc1Cl,inactive,inactive,inactive,inactive,inactive,inactive,inactive,inactive,inactive,inactive,inactive,inactive,inactive,–,–,–,inactive,–,–
O=c1oc2ccccc2c(O)c1C1CCCc2ccccc21 (stereo unspecified),inactive,inactive,inactive,inactive,inactive,inactive,inactive,inactive,–,inactive,inactive,inactive,inactive,–,–,inactive,–,–,–
COc1cc(C[C@@H](C)N)c(OC)cc1C,inactive,inactive,inactive,inactive,inactive,inactive,inactive,inactive,inactive,inactive,inactive,inactive,inactive,inactive,inactive,–,inactive,–,–
NC1=NC(=O)C(c2ccccc2)O1 (stereo unspecified),inactive,inactive,–,inactive,inactive,inactive,–,inactive,inactive,inactive,inactive,inactive,–,inactive,inactive,inactive,inactive,inactive,–
CN1CCC(O)(c2ccc(F)cc2)C(C(=O)c2ccc(F)cc2)C1 (stereo unspecified),inactive,inactive,–,inactive,inactive,inactive,inactive,inactive,inactive,inactive,inactive,inactive,–,inactive,inactive,inactive,inactive,inactive,–
O=C(CCCN1CCC(n2c(=O)[nH]c3ccccc32)CC1)c1ccc(F)cc1,inactive,inactive,–,inactive,inactive,inactive,inactive,–,–,–,–,inactive,inactive,inactive,–,inactive,–,inactive,inactive
CN1C[C@@H](NS(=O)(=O)N(C)C)C[C@@H]2c3cccc4c3c(cn4C)C[C@H]21,inactive,inactive,–,inactive,inactive,–,–,inactive,inactive,inactive,inactive,inactive,–,–,inactive,inactive,–,inactive,–
C[C@H]1CCC[C@H](O)CCCCCc2cc(O)cc(O)c2C(=O)O1,inactive,inactive,–,inactive,inactive,–,–,–,–,–,–,inactive,61.6 nM (active),inactive,inactive,inactive,inactive,inactive,–
CCC1(c2ccccc2)C(=O)N=C(O)NC1=O (stereo unspecified),inactive,inactive,inactive,inactive,–,inactive,inactive,inactive,inactive,inactive,inactive,inactive,inactive,inactive,inactive,inactive,inactive,–,–
ClC(Cl)C(Cl)Cl,inactive,inactive,inactive,inactive,inactive,inactive,–,inactive,inactive,inactive,inactive,inactive,inactive,–,–,inactive,inactive,–,–
C1CCC(C2CCCCC2)CC1,inactive,inactive,inactive,inactive,inactive,inactive,–,inactive,–,inactive,inactive,–,inactive,inactive,inactive,inactive,38.6 µM (active),–,–
